Hit rate of the full screen: of about 6,200 compounds, about 2,900 (47%) were called active. Rule as the data show it: active = inhibition above about 50%; inactive = the rest. The set was probably picked from earlier hits. This is one part of the list.
Experiment: Mycobacterium tuberculosis growth inhibition, primary screen (AID 1259343)
Conditions: inhibition: at 10 µM, stronger effect = higher value; outcome: 10 uM

Compound	inhibition
COc1ccc(C2(C(=O)Nc3nc(C)c(C)s3)CCCCC2)cc1	91.6% (active)
C=C(C)COc1cccc(C(=O)NCc2noc(C3CCCC3)n2)c1	38.4% (inactive)
COc1ccc(O)c(C=Nn2c(C)csc2=NC(C)C)c1	34% (inactive)
CC(C)N(C(=O)CCl)c1ccccc1	100% (active)
Cn1c(Sc2ncc(-c3ccc(F)cc3)[nH]2)c(C#N)c(=O)n(C)c1=O	-14.4% (inactive)
COc1ccc(NC(=O)c2sc(=O)n(Cc3ccc(C)cc3)c2C)cc1	79.5% (active)
C1=CC(c2ccc(C=NNc3nc4ccccc4s3)s2)CC1 (centres undefined)	99.1% (active)
CC(C)c1noc(C(C)Nc2ccc3c(c2)CCO3)n1 (centres undefined)	1.87% (inactive)
CCCCc1ccc(Nc2nnc(SCC(=O)NC3CCCC3)s2)cc1	86% (active)
c1ccc(-c2cnc(CN3CCSc4ccccc43)o2)cc1	26% (inactive)
S=C(NCc1ccco1)N1CCC2CCCCC2C1 (centres undefined)	86.6% (active)
c1ccc(-c2nnc(NC3CCCCC3)s2)cc1	28.9% (inactive)
CCC(C)[n+]1c(C)cc(C=C2Sc3ccccc3N2CC)cc1C (centres undefined)	84.5% (active)
O=C1NC(=O)C(Nc2ccc(I)cc2)S1 (centres undefined)	27.9% (inactive)
N#CC(C#N)=C(C=Cc1ccc(OC(F)F)cc1)C1CC1	-8.38% (inactive)
COC(=O)CSc1nnc(N2CCN(c3ccccc3)CC2)s1	75.5% (active)
N#Cc1ccc(S(=O)(=O)N2CCC(Cc3ccc(C(F)(F)F)cc3)CC2)cc1	71.7% (active)
CC1CC1c1ccc(/C=C2/SC(N)=NC2=O)o1 (centres undefined)	5.99% (inactive)
CN(Cc1cc(-c2ccncc2)no1)Cc1ccc(Cl)s1	54.1% (active)
Cc1ccc(S(=O)(=O)CCC(=O)Nc2ccc(C)c(C)c2)cc1	68% (active)
Cc1ccc(CSc2ncnc3c2nnn3Cc2ccccc2)cc1	-28.1% (inactive)
CCn1c2ccccc2c2nc3ccccc3nc21	-25.2% (inactive)
C=CCNC(=S)Nc1ccc(SC(F)F)cc1	53.4% (active)
Cc1nonc1CN(C)C(=O)c1cc(COc2ccc(F)cc2Cl)on1	89.4% (active)
O=c1c(Oc2ccc(Cl)cc2)coc2cc(O)ccc12	33.2% (inactive)

Compound	inhibition
O=[N+]([O-])c1cccc(-c2csc(Nc3ccc(Cl)cc3)n2)c1	88.3% (active)
O=C(Nc1ccc(SC(F)F)cc1)c1ccc(-n2cncn2)cc1	52.4% (active)
N#Cc1ccc(COc2ccc(Br)cc2Br)cc1	1.7% (inactive)
Fc1ccc(C=Cc2ccc3ccccc3n2)cc1	32.5% (inactive)
CC(=O)Nc1nc(-c2ccc(C)cc2)c(-c2ccccc2)s1	86% (active)
Cc1ccc(NS(=O)(=O)c2ccc(C)c(F)c2)c(C(=O)O)c1	8.32% (inactive)
Cc1ccc(C)n1-c1ccsc1C(=O)NC1CCCC1	39.9% (inactive)
CCCCC(CC)CN1CNC(=S)NC1 (centres undefined)	48.2% (inactive)
Cc1cc(NCCOCCO)n2ncc(-c3ccc(Cl)cc3)c2n1	-5.37% (inactive)
CCn1cc(CN2CCC(C(=O)Nc3ccc(Oc4ccccc4F)cc3)CC2)cn1	inactive
CCCc1cc(=O)[nH]c(-n2nc(C)cc2NC(=O)c2cc(OC)cc(OC)c2)n1	-22.1% (inactive)
CC(NC(=O)c1ccc(-c2cccc(Cl)c2)s1)C(C)(C)C (centres undefined)	50% (active)
Cc1ccc(-c2csc(N)n2)cc1	101% (active)
COc1ccccc1Cn1c(C)c(C(=O)NCc2ccccc2C(F)(F)F)sc1=O	15.1% (inactive)
CC(CCC(=O)O)[C@H]1CCC2C3CC[C@@H]4C[C@H](O)CC[C@]4(C)C3C=C[C@@]21C (some centres undefined)	34.3% (inactive)
COc1ccccc1/C=C/C=C1N=C(/C=C/c2ccc(C)cc2)OC\1=O	81.8% (active)
CC(C)(C)c1nc(CNC(=O)Cc2ccc(Cl)cc2)no1	27.8% (inactive)
Cc1ccc2cccc(OCCCOc3ccc(C)c(C)c3)c2n1	-21.9% (inactive)
CONC(=O)c1oc2c(ccc3ccccc32)c1C	21.5% (inactive)
OC(C#CCC(O)c1ccccc1)c1ccccc1 (centres undefined)	101% (active)
CN(Cc1ccc(Cl)cc1)c1ccc2c(C3CC3)noc2n1	41.3% (inactive)
CCN=c1scc(-c2ccc(F)cc2)n1N=Cc1ccc2c(c1)OCCO2	4% (inactive)
NNc1ccc2c(Cl)cc(Cl)c(O)c2n1	99.5% (active)
O=C(c1ccc(C(F)(F)F)c(F)c1)N1CCC(Cc2ccc(F)cc2)CC1	87% (active)
COCc1cc(C(=O)N2Cc3ccccc3N(C)CC2C)no1 (centres undefined)	-8.57% (inactive)

Compound	inhibition
COC(=O)c1ccc(NS(=O)(=O)c2ccccc2Br)s1	43.4% (inactive)
CCCCc1ccc(NC2=NC(C)(C)CS2)cc1	89.8% (active)
O=S(=O)(N1CCN(c2ccccc2)CC1)C(F)(F)C(F)(F)C(F)(F)C(F)(F)F	21.4% (inactive)
c1ccc(-c2cc(Sc3nnc(-c4ccncc4)o3)n3ncnc3n2)cc1	102% (active)
O=C(NCCc1c[nH]c2ccccc12)c1cn(Cc2ccccc2Cl)nn1	21.3% (inactive)
Cc1cccc(C)c1OC1CCN(c2cncc(C(N)=O)n2)CC1	95.8% (active)
c1ccc(-c2nc(Nc3ccc4c(c3)OCCO4)c3ccccc3n2)cc1	-17% (inactive)
O=C1N=c2ccccc2=C1N=Nc1nc(O)c(-c2c(O)[nH]c3ccccc23)s1	-14% (inactive)
Cn1cnnc1SCC(=O)Nc1ccc2oc3ccccc3c2c1	76.7% (active)
Cc1cccc(C)c1NC(=O)CN(C)c1cnn(Cc2ccccc2)c(=O)c1Cl	32.3% (inactive)
Nc1nc(COc2ccc(Cl)cc2Cl)cs1	87.6% (active)
CCOc1ccccc1C(=O)Nc1cc(C)nn1-c1nc(C)cc(=O)[nH]1	101% (active)
COc1ccc(F)cc1CN1CCN(c2ncnc3sc4c(c23)CCCC4)CC1	60% (active)
OCCc1ccc(-c2noc(C3CCC3)n2)cc1	40.7% (inactive)
OCC#CCSc1nnc(-c2cccc(Br)c2)o1	-10.9% (inactive)
Nc1[nH]n(-c2ccccc2)c(=O)c1N=Nc1ccc2ncsc2c1	-3.23% (inactive)
Cc1cc(C)cc(OCCN(C)C(=O)Nc2ccc(F)cc2)c1	30.4% (inactive)
CC(NC(=O)COc1ccccc1)c1ccccc1Cl (centres undefined)	85.4% (active)
Nc1ccc(-c2nc3cc(Cl)ccc3o2)cc1	90.3% (active)
Cc1cc2cc(C(=O)N3CCCC(C(=O)Nc4ccc(-c5ccco5)cc4)C3)ccc2o1 (centres undefined)	-11.5% (inactive)
FC(F)(F)c1cccc(N2CCC(N=Cc3ccccc3C(F)(F)F)=N2)c1	50.2% (active)
CCOC(=O)Cc1csc(NC(=O)c2csc(-c3cc4ccccc4[nH]3)n2)n1	65.7% (active)
COc1cccc(OC)c1OCCCOc1ccc(Cl)cc1Cl	89.4% (active)
CCN1CCc2c(sc(NC(=O)C3CC3)c2-c2nc3ccccc3s2)C1	36% (inactive)
NC(Cc1ccc(F)cc1)c1csc(Nc2nccc(C(F)(F)F)n2)n1 (centres undefined)	66.7% (active)

Compound	inhibition
CC(C)=CCC/C(C)=C/C(=O)NCc1ccccn1	-13% (inactive)
N#CC(=Cc1ccc(Cl)cc1)c1nc(C2CC2)cs1	20.5% (inactive)
Cc1cc(Nc2cccc(=O)[nH]2)n(-c2ccc(Cl)c(Cl)c2)n1	49.9% (inactive)
O=C(O)c1cc([N+](=O)[O-])ccc1NCCCc1ccccc1	-0.63% (inactive)
CCNC(=O)CSc1nnc(-c2ccccc2)o1	92.3% (active)
CCCc1cc(=O)[nH]c(-n2nc(C)cc2NC(=O)C2c3ccccc3Oc3ccccc32)n1	99% (active)
CCOC(=O)c1cnc(SCc2ccc(Cl)cc2)nc1N	89.2% (active)
O=C(Nc1ccc(Oc2ccccc2Cl)cc1)N1CCOC2CCCCC21 (centres undefined)	26.2% (inactive)
CC(NC(=O)Nc1cccnc1N1CCCC1)c1ccn(C)c1 (centres undefined)	-18.1% (inactive)
CN=c1scc(-c2ccc(F)cc2)n1N=Cc1cccc(Br)c1	70.2% (active)
CN(Cc1ccc(C#N)cc1)C(=O)CCc1ccc(C(C)(C)C)cc1	74.3% (active)
CCOC(=O)N1CCN(C(=O)c2cc(COc3ccc(C)c(C)c3)on2)CC1	74.9% (active)
CC(C)N(C(=O)c1ccc(-c2cccc(C(F)(F)F)c2)s1)C(C)C	66.1% (active)
COCc1nnc(NS(=O)(=O)c2ccc(Br)cc2)s1	inactive
Cc1ccn2c(=O)nc(SCc3ccc(Br)cc3)nc2c1	1.95% (inactive)
CCCc1ncc(CN2CCCC(C(=O)Nc3ccc(-c4cccc(OC)c4)cc3)C2)cn1 (centres undefined)	68.2% (active)
Cc1sc2ncnc(NC3CCCCC3C)c2c1C (centres undefined)	84.5% (active)
CCCc1cc(=O)[nH]c(-n2nc(C)cc2NC(=O)/C=C/c2cc(OC)c(OC)c(OC)c2)n1	99.8% (active)
COc1cc(C(=O)C(C#N)C(=O)CC(C)(C)C)ccc1C (centres undefined)	101% (active)
COc1ccc(C(=O)C2CCCN(Cc3nc(-c4ccc(F)cc4)cs3)C2)c(OC)c1 (centres undefined)	31.3% (inactive)
Brc1ccc(CSc2nc3ncccc3[nH]2)cc1	34% (inactive)
COc1ccc(C=C2N=C(c3cccc(F)c3)OC2=O)cc1	3.76% (inactive)
S=C(Nc1ccccc1)Nc1nncs1	15.5% (inactive)
CC(C)=CCCC(C)(O)c1cc(C(N)=O)no1 (centres undefined)	32.2% (inactive)

Source: PubChem BioAssay AID1259343 (VanderVen Lab, College of Veterinary Medicine, Cornell …, 2017)
